Compounds with a hit are over-represented: about 1.7% of the library has one in this group of screens.
PAD4 FP inh: human PAD4 inhibitors, primary screen, biochemical, fluorescence polarization, 1536-well format | Protein-arginine deiminase type-4 (Homo sapiens), Q9UM07 | recombinant PAD4, RCA probe fluorescence polarization | inhibition, % at 6.36 µM | 330,000 tested, 0.41% active | AID 485272, 2010;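 active = percent inhibition above a cutoff equal to the mean of all tested compounds plus 3 SD, cut at about 15% in these data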
LYPLA1 inh: LYPLA1 inhibitors, primary screen, counter-screen for PME1 inhibitor project, biochemical, fluorescence polarization, FP-Rh probe ABPP. Acyl-protein thioesterase 1 (Homo sapiens), O75608. recombinant LYPLA1. inhibition, % at 5.9 µM. 320,000 tested, 0.16% active. AID 2174, 2009;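 active = inhibition above the mean of all tested compounds plus 3 SD, set per campaign, cut at about 14% in these data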;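 also: inhibitors block serine hydrolase probe labeling of LYPLA1 so polarization falls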
GSTO1 counter: inhibitors of recombinant GSTO1, primary screen, counter-screen for RBBP9 inhibitor project, biochemical, fluorescence polarization. Glutathione S-transferase omega-1 (Homo sapiens), P78417. activity-based probe fluorescence polarization. 300,000 tested, 1.1% active. inhibition, % at 5.96 µM;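 active = inhibition above the campaign mean inhibition plus 3 SD, cut at about 35% in these data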
Target sequence (P78417 whole entry, looked up): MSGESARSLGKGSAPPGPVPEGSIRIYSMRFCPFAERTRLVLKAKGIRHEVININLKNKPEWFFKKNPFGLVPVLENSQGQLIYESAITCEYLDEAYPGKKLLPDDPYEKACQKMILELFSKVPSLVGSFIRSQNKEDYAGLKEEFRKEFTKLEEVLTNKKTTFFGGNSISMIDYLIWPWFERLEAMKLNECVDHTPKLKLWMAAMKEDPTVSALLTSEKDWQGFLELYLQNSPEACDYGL
EBNA-1 inhibitor: EBNA-1 DNA-binding inhibitors, primary screen, biochemical, fluorescence polarization. inhibition, % at 14.8 µM. 300,000 tested, 0.34% active. AID 1950, 2009; in the data active = inhibition above about 28%
ZTA counter: counter-screen for EBNA-1 inhibitors: inhibitors of Epstein-Barr virus ZTA; P03206; ZTA-DNA binding, fluorescence polarization; inhibition, % at 11 µM; 320,000 tested, 0.15% active; AID 2234; in the data active = inhibition above about 33%
Target sequence (P03206 whole entry, looked up): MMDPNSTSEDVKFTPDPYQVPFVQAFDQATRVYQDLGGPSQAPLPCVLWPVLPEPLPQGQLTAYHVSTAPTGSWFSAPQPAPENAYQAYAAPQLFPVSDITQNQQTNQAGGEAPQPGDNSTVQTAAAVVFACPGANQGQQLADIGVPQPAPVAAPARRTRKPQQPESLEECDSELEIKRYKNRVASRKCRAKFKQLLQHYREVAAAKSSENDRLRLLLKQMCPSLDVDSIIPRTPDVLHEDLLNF
LYPLA2 inh: LYPLA2 inhibitors, primary screen, counter-screen for PME1 inhibitor project, biochemical, fluorescence polarization, FP-Rh probe ABPP; Acyl-protein thioesterase 2 (Homo sapiens), O95372; recombinant LYPLA2; inhibition, % at 5.9 µM; 320,000 tested, 0.38% active; AID 2177, 2009;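 active = inhibition above the screen-wide mean plus 3 SD, limit set per campaign, cut at about 26% in these data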
EBNA-1 confirm: EBNA-1 DNA-binding inhibitors, retest, confirmation, biochemical, fluorescence polarization, triplicate; shares compounds with EBNA-1 inhibitor; Recombinant EBNA-1 DBD, Cy5-DNA fluorescence polarization; inhibition, % at 14.8 µM; 830 tested, 35% active; AID 2292, 2010;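 active = mean inhibition across replicates above a set limit taken from the earlier primary screen, cut at about 28% in these data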
ZTA DNA inh trip: EBV Zta DNA binding inhibitors, counter-screen for EBNA-1 inhibitor project, biochemical, fluorescence polarization, triplicate; shares compounds with EBNA-1 inhibitor; Zta-ZRE DNA binding, Cy5 fluorescence polarization; inhibition, % at 11.1 µM; 830 tested, under 10 active; AID 2328, 2010;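 active = mean inhibition over triplicates above a set limit taken from the primary EBNA-1 screen, cut at about 37% in these data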;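 also: purified full length Zta protein with Cy5 labeled ZRE DNA probe; inhibitors lower polarization by freeing the labeled DNA probe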
Numbers stand for hits; - = inactive; . = no result given.

SMILES	PAD4 FP inh	LYPLA1 inh	GSTO1 counter	EBNA-1 inhibitor	ZTA counter	LYPLA2 inh	EBNA-1 confirm	ZTA DNA inh trip
O=C(NCCc1ccc(Cl)cc1)C1CCC(CNc2nc(=S)[nH]c3ccccc23)CC1 (stereo not drawn)	-	-	-	30	-	-	32	-
O=C(c1ccc(S(=O)(=O)N2CCCC2)cc1)N1CCCCCC1	-	-	-	-	-	-	.	.
N#CC1(NC(=O)COC(=O)C23CC4CC(CC(O)(C4)C2)C3)CCCCC1	-	-	-	-	-	-	.	.
CC(=O)Nc1ccc(NC(=O)C(C)OC(=O)c2oc3ccccc3c2C)cc1 (stereo not drawn)	-	-	-	80	-	-	118	-
Cc1ccc2cccc(NC(=S)NC(=O)c3ccnn3C)c2n1	-	-	-	39.9	-	-	32.1	-
CCOCCCn1c(SCC(=O)NCc2ccco2)nc2c(sc3ccccc32)c1=O	-	-	-	29.7	-	-	-	-
CN(C(=O)CCc1nc2ccccc2c(=O)[nH]1)C1CCS(=O)(=O)C1 (stereo not drawn)	-	-	.	.	-	-	.	.
CCCc1c(O)nc(SCC(=O)N2CCCCC2)[nH]c1=O	-	-	-	-	-	-	.	.
COc1ccc2nc3sc(C(=O)NCc4cccs4)c(N)c3cc2c1	-	-	-	31.3	-	-	-	-
O=C(NCCCCNC(=O)c1ccc(Br)s1)c1ccc(Br)s1	-	-	-	46	-	-	-	-
Cc1cccc(-c2noc(CCC(=O)Nc3ccc(C(N)=O)cc3)n2)c1	-	-	-	76	-	-	39	-
COc1ccc2oc(C(=O)OCC(=O)Nc3cc(S(=O)(=O)N4CCOCC4)ccc3C)c(C)c2c1	-	-	-	62	-	-	107	-
CC(C)C(=O)Nc1ccc(C(=O)NNC(=O)CCCOc2ccc(Cl)cc2Cl)cc1	-	-	-	36	-	-	-	-
COC(=O)c1c(NC(=O)c2ccccc2OC)sc(C(=O)N2CCOCC2)c1C	-	-	-	-	-	-	.	.
CCOc1ccc(NC(=O)c2ccc(C#CC(C)(C)O)cc2)cc1	-	-	-	30	-	-	-	-
Cn1c(CCN2CCOCC2)nc2cc(NC(=O)COc3ccc([N+](=O)[O-])cc3)ccc21	-	-	-	-	-	-	.	.
COc1ccc(NC(=O)CC(C)c2ccccc2)cc1S(=O)(=O)N1CCOCC1 (stereo not drawn)	-	-	.	.	-	-	.	.
COc1ccc2sc(N(CCCN(C)C)C(=O)c3ccc(S(=O)(=O)N4CCCc5ccccc54)cc3)nc2c1	-	-	-	-	-	-	.	.
Cc1cc(NC(=O)c2ccccc2[N+](=O)[O-])ccc1Br	-	-	-	-	-	-	.	.
COC(=O)c1ccc(C(=O)OC)c(NC(=O)CN2CCN(c3ccccc3OC)CC2)c1	-	-	-	-	-	-	.	.
O=C(OCc1cccc(Cl)c1)c1cc(S(=O)(=O)N2CCCCC2)ccc1N1CCOCC1	-	-	-	-	-	-	.	.
CCOc1ccc(NC(=O)c2ccc(NC(=S)NC3CC3)cc2)cc1	-	-	-	38	-	-	28	-
Cc1ccc(-c2csc(NC(=O)COC(=O)c3cccc(S(=O)(=O)N4CCOCC4)c3)n2)cc1	-	-	-	98	-	-	-	-
COc1cccc(CNS(=O)(=O)c2ccc3c(c2)oc(=O)n3C)c1	-	-	-	-	-	-	.	.
CC(C)c1ccccc1NC(=O)CNC(C)c1ccc(F)cc1 (stereo not drawn)	-	-	-	-	-	-	.	.
SMILES	PAD4 FP inh	LYPLA1 inh	GSTO1 counter	EBNA-1 inhibitor	ZTA counter	LYPLA2 inh	EBNA-1 confirm	ZTA DNA inh trip
Cc1cccc(NC(=O)/C(C#N)=C/c2cn(CC(=O)NCc3ccco3)c3ccccc23)c1C	-	-	-	35.4	-	-	29.9	-
Cc1cc(C(=O)OCC(=O)Nc2nc(-c3ccccc3)cs2)c(C)o1	-	-	-	34	-	-	-	-
CCCNC(=O)c1ccc(N2CCC3(CC2)CC(c2ccccc2)=NO3)c(N)c1	-	-	-	50.8	-	-	-	-
CCCCc1ccc(-n2nnnc2SCC(=O)Nc2cc(OC)c([N+](=O)[O-])cc2C)cc1	-	-	-	-	-	-	.	.
CN(Cc1ccccc1)S(=O)(=O)c1ccc(Cl)c(C(=O)NCc2ccc3c(c2)OCO3)c1	-	-	-	37.3	-	-	-	-
Clc1cccc(C2Nc3cccc4cccc(c34)N2)c1Cl	-	-	-	-	-	-	.	.
CCOC(=O)c1ccc(-c2csc(NC(=O)CN3CCC(C)CC3)n2)cc1	-	-	-	43	-	-	70	-
COc1ccccc1CNC(=O)COC(=O)C1CCN(S(=O)(=O)c2ccccc2)CC1	-	-	-	-	-	-	.	.
Cc1ccc(CCC(=O)Nc2ccc(C)c(C)c2)o1	-	-	-	-	-	-	.	.
CC(=O)CCc1c(C)nc2ccc(C(=O)O)cc2c1Cl	-	-	-	31.3	-	-	-	-
CC[n+]1c(/C=C/c2ccc(N(C)C)cc2)ccc2ccccc21	-	-	-	-	-	-	.	.
CNS(=O)(=O)c1cccc(C(=O)OCC(=O)Nc2ccc(-c3nc4ccc(C)cc4s3)cc2)c1	-	-	-	103	-	-	81	-
N#Cc1cccc(CN2CCC(=O)N([C@H](CO)Cc3ccccc3)CC2)c1	-	-	-	-	-	-	.	.
CCOC(=O)[C@@H]1[C@H]2COc3cc(OC)ccc3[C@H]2N2C(=O)N(c3cccc(Cl)c3)C(=O)[C@]12C	-	-	-	32	-	-	-	-
CS(=O)(=O)N(CC(=O)N/N=C/c1ccc(OCC(=O)N2CCOCC2)cc1)c1ccccc1Cl	-	-	-	36	-	-	-	-
Cn1nccc1C(=O)N1CCCC(C(=O)c2cccc3ccccc23)C1 (stereo not drawn)	-	-	-	40	-	-	-	-
NNC(=O)c1ccc(N2CCCCCC2)c([N+](=O)[O-])c1	-	-	-	-	-	-	.	.
O=C(Oc1ccc(-c2cnc3ccccc3n2)cc1)c1cccc([N+](=O)[O-])c1	-	-	-	-	-	-	.	.
O=S(=O)(NCc1ccccc1)c1ccc(S(=O)(=O)N(Cc2cccs2)CC2CCCO2)cc1 (stereo not drawn)	-	-	-	34.5	-	-	-	-
